# From the supplement of paper PMC12632987
# B1: GBRAPL2_0_7258 (protein)
# chain: LEEILKEMKTLSIEEAAELAKEEAERLVADPSVTPDEFEAAAFAMLEVLAEKVKKEKTEEALEIFDEAVDHFTALAAKIDPLTAAAVATHGGSLIYEIES
# B2: GBRAPL2_128_7270 (protein)
# chain: MKIVELDVNVKDEESYELALEILDEIAKNSSPEVKDLAEAARDLVEEAKKRGFGENVTAVDILSDEDAEELKKIYEELKKKYGEEKVNSVLELEISDVPP
# B3: GBRAPL2_0_7252 (protein)
# chain: MEELLKELLSLSLEEAKAAIEKLAEEVIKLIEKDPEKGLKAAEELAEVFAEYLIERKNEELEEAIVKAIDKLVKEVAKVDPNKAAYIDSIIGSAIMEVEG
# B4: GBRAPL2_0_7247 (protein)
# chain: MEELLKELLELSVEEAKKKIKELAKKAVELIKKDPEKGLEEAEKLAEVFAEYLEETKNEELAEAVDEAARLLVEEAEKVDPNAAAYIASEVGSALLDLEM
# B5: GBRAPL2_0_7245 (protein)
# chain: MEELLEKLLSLSLEEAKKKIKELAEKAIKLIKEDPEKGIKEAEKLAEVFAEVLEKRKDEELLKVIEEAIDKIVKEVAKVDPNAAAYIDAIFGSAIMEVEG
# B6: GBRAPL2_0_7259 (protein)
# chain: LEEVLEEMKELSIEEAAELAKKYVKELVADPSVTPEQFLEAAEALLEVLAEKVKEEKTEEALEIFDEAVDYFTEEAKKIDPETAAAVATYGGSLLYEIES
# B7: GBRAPL2_106_7267 (protein)
# chain: EKLKELLKQLEELAKKIEELLKKADENDEELIDETLELLNEATRQAIEAGLDEVAALLADAFNHVFEAKENPEERKENLEEALKDVKEAIKLVKKKIKEA
# B8: GBRAPL2_0_7256 (protein)
# chain: LEEVLEEMKKLSIEEAAKLAKEYAEKLLADPSVTPEEFLEAIEKLLEVLAEKVKEEKTEEALEIFEEAVDYFTALAAKIDPNLAADVATYGGSLLYEIEE
# B9: GBRAPL2_0_7257 (protein)
# chain: MEEVLKKMKELSIEEAAKLAKEEIEKLVADPSVTVEELEEAIEKLLEVLAEKVKEEKTEEALEILDEFVDYATELAAKVDPNLAAYVASYGGSLLYELEE
# B10: GBRAPL2_0_7249 (protein)
# chain: MEEELKELLSLSTEEAKKKIKEKAKEVIELIKKDPEEGLKAAEELAEIFAEYLEKTKNEELEEVIDEAIDEIVKEVAKVDPNEAAYIDAIIGSAIMEVEG
# B11: GBRAPL2_106_7269 (protein)
# chain: EELKELLEKLKELKEKIEELLEKAEEKDEELYDETIELADEVTRLAIELGLDEVAALIADAANDIFEALENPEERKEDLEEALEDVEEAIKLVEEEIKKE
# B12: GBRAPL2_0_7263 (protein)
# chain: LEKVLEEMKKLSIEEAKKLAKEYLEKLRDDPSVTPEEFLEAALKILDVLYEKVKKEKTEEALEIFEEFRDFAVELAAKVDPNIAAEVDSYAGSLIMELEE
# B13: GBRAPL2_0_7246 (protein)
# chain: MEELKKELLSLSLEEAKKKIKELAEKVIKLIKEDPEKGIEEAEKLTEVFAEVLVERKDEELKKVVEEAVEKIVEEVKKVDPKAAAYIDAIYGSALMEVEG
# B14: GBRAPL2_106_7265 (protein)
# chain: SGLEELLKLLEEALEKAKKLPEAFKKGDEEAVDELLELLDEATRLAIELGLDEVAALVAAAFDDVFAASEDPETAEEDFEEAIEDLEEAKELVEKRLEEE
# B15: GBRAPL2_0_7255 (protein)
# chain: LEEVLKKMKESSIEEAVELAKEEADRLVADPSVTPEEFEEAAVALLEVLAEKAKEEKTEEALELLEEAVDYLTELAKKVDPDVAAFIDTYGGSLLYELEE
# B16: GBRAPL2_0_7260 (protein)
# chain: MEEVLEKMKKLSLEEATKLAKEYLEKLRADPNVTKEEFEEAAEKLLEVLAEKAKKEKTEEALELFDEFVDYFTELAKKIDPNLAAYIASYGGSLLYEIES
# B17: GBRAPL2_128_7272 (protein)
# chain: MKLVEITINIKDEESYNLAIEILDRIAEKSSPEVADLADAAKDAAEIAAENGYDEKVVVVDVLSEEEAEELKKIYEEIKKELGEEKVKSVVELEITDIEP
# B18: GBRAPL2_0_7248 (protein)
# chain: MEELLKELLSLSTEERKKKIKELAKEAVKLIKEDPEKGLEAAIELAEVFAKVIEETKNEEIAEVVDEAIDLIVKEAAEVDPNAAAEIASIVGSALLELEM
# B19: GBRAPL2_106_7268 (protein)
# chain: KKLEEILEELEEALELVEELLERAEEKDEELLDETLELLDRVTRLAIEAGLDEVAALVADAANDVFAAEEDPENRKEYLERAKEDLEEAIKLVKEKIKEA
# B20: GBRAPL2_0_7243 (protein)
# chain: MEELLKELLSLSLEEAKAAIKELAEEAIKLIREDPEKGIKYAEELMEVFAEVLEKRKDEELLKVIEEAVEKIVEEVAKVDPNEAAYIDAIFGSAVMEVEG
# B21: GBRAPL2_0_7254 (protein)
# chain: MEKLLKELLSLSVEEAQKAIKEEAEKVVKYLKEDPEKGLEKAEELAEVFAELLKERKDEKLEETIEEAIDKIVKEAAKIDPNKAAYIAAIIGSALYEVES
# B22: GBRAPL2_0_7261 (protein)
# chain: MEEVLEKMKKLSIEEAAKLAKEYLEKLRNDPSVTPEEFEEAALKILEVLAEKVKKEKTEEALEIFEELVDYATKLAAEIDPNLAAYIDSYGGSLIMELEE
# B23: GBRAPL2_0_7250 (protein)
# chain: MEELLKELLSLSLEEAKKKIKELTEEVIKLIEKDPKKGLEKAIELAEIFAEYLIERKNEELEEVIDEAIDKLVKKVAEVDPNEAAYIDAIIGSAIMEVEG
# B24: GBRAPL2_106_7264 (protein)
# chain: EGLEKARKLAKEALEKAKKLPEAFKKGDEEAIDELLELLDELTRLAIELGLDEVAALVADAFDNVFAASEDPETAEEDLEEAIKDLEEALKLIEKKIKEL
# B25: GBRAPL2_0_7253 (protein)
# chain: KEELLEKLLSLSIEEAIKEVKKLAEEVIKYIKEKPEEGLKKAEELAEIFAELIEARKDEKLIKAVEEAIEKIVEEAKKIDPNEAAYIASIIGSALYEVES
# B26: GBRAPL2_0_7251 (protein)
# chain: MEELLEELLSLSLEEAKKKIKELAEKVIKLIKEDPEKGLEEAEKLAKVFAEYLIETKNEELEKVIDEAIDKIVKEVAKIDPNKAAYIDAIIGSAIMEVES
# B27: GBRAPL2_0_7262 (protein)
# chain: MEKVLEEMEKLSIEEAAKLAKEYAEKLKADPSVSPEQFEEAVLALLEVLYKKVKKEKTEKALEIFEEAVDYFTELAAEVDPNLAAYVDSYAGSLIMELEE
# B28: GBRAPL2_0_7241 (protein)
# chain: MEELLKRLLSLSLEEAKAEIKRLAEEVIKLIKEDPEKGKKEAEELVEVFAEYLIKSKNEELLEVIEEEVDKIVKEVAKIDPNFAAYLDSIIGSAIAEVES
# B29: GBRAPL2_106_7266 (protein)
# chain: EKLEELKKLLEEALELAKKLPEAFKAGDEEAIDELLDLLDEATRLAIELGLDEVAALVADAFDNVFAASEDPETAEEDFKEAIKNLEEALKLVEEELKKL
# B30: GBRAPL2_0_7242 (protein)
# chain: MEELLEELLSLSLEEAKARIRELAEEAIKLLKEDPEEGKKYAEELVEVFAEVLEKTKNEELREVIEEEVDRIVKEAAEIDPNFAAYLASIMGSAIYEVES
# B31: GBRAPL2_0_7244 (protein)
# chain: MEELLKRLLSLSLEEAKKEIKELAEKVIKLIREKPEEGIKAAEELMEVFAEVLVERKDEELEEVVEEAVDAIVEEVAKVDPNAAAYIDAIFGSAIMEVEG
# B32: GBRAPL2_128_7271 (protein)
# chain: KKIVEIDVDIKDEESYNLALEILDEISENSSPEVKKLADAAKDLVESAKEEGFGENVTAVDILSDEEAALLQKIYEEIKKKYGKEKVNSVVKLDISDVPP
# Molecular target: GABARAPL2, P60520
# Sequence (P60520 whole entry, the tested form may be a part): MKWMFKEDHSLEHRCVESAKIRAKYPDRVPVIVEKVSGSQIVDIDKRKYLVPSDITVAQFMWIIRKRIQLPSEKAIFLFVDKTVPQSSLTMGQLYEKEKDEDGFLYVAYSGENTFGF
# Assay: median log2 fold change of GCK-ALFA target abundance (FLAG IP / Myc IP barcode read proportion) (log2 ratio); each designed protein is fused to an ALFA-tag nanobody in HEK293 cells to bring the named protein to FLAG-tagged glucokinase (GCK); Myc marks an untargeted standard; higher = target protein stabilised (more abundant)
# Conditions: target protein: 3xFLAG-MCP-GCK-ALFA reporter; HEK293 landing pad (RPLP)
# How it was run: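 HEK293 landing-pad cells received a recombined binder library fused to the ALFA nanobody and were induced with 2 μg mL^−1 doxycycline, then transfected with a plasmid encoding a FLAG-tagged target and a Myc-tagged standard. Lysates were collected after 48 h for anti-FLAG and anti-Myc immunoprecipitation, and the circular RNA barcodes were reverse transcribed, amplified and sequenced. Target abundance for each binder is the median log2 ratio of FLAG to Myc barcode read proportions. Barcodes had to reach a proportion of at least 10^−7 in both replicates, each binder needed at least 3 barcodes per replicate, a pseudocount of 10^−6 was applied, and the two replicates were pooled.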
row,Binder,median log2 fold change
1,B1,-0.0288
2,B2,-0.268
3,B3,0.0463
4,B4,-0.0333
5,B5,0.154
6,B6,0.154
7,B7,0.226
8,B8,0.0867
9,B9,-0.0513
10,B10,-0.0458
11,B11,-0.274
12,B12,0.11
13,B13,0.169
14,B14,-0.285
15,B15,-0.088
16,B16,0.248

row,Binder,median log2 fold change
1,B17,-0.21
2,B18,0.0975
3,B19,-0.012
4,B20,0.0124
5,B21,0.0528
6,B22,0.0589
7,B23,-0.0651
8,B24,-0.195
9,B25,0.152
10,B26,-0.108
11,B27,0.203
12,B28,0.00211
13,B29,0.00104
14,B30,0.159
15,B31,-0.291
16,B32,-0.852
